In PubChem BioAssay (NCATS) one finds Potency and outcome data, which are given here for ten compounds.

SMILES strings stand for the structures. Records with an inconclusive call do not appear. Where a call stands in place of a potency, no number is given. The source made the active and inactive calls. Calls follow the shape of the dose curve; as a rule, active = well fitted inhibition curve with a large enough effect; inconclusive = small, poorly fitted or top-dose-only effect; inactive = flat fitted curve, though single readings scatter.

The test system of the experiment is CRL-7250. In words: qHTS assay to identify novel small-molecules to repurpose for Merkel cell carcinoma treatment (AID 1296009). Also: nearly all actives have a fitted effect of over 60% in size. The settings on record: MCC and control cell lines, CellTiter-Glo viability, 72 h; series mostly up to 92 µM. The gist of the method: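 After compound transfer in DMSO, plates were kept 72 hr at 37 degree celsius. Luminescent ATP signal from CellTiter-Glo served as viability measure, normalized against DMSO and no-cell controls.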
(In general: Quantitative high-throughput screening tests each substance at several concentrations.)
For `C=C[C@H]1[C@H](O[C@@H]2O[C@H](CO)[C@@H](O)[C@H](O)[C@H]2O)OC=C2C(=O)N3Cc4c([nH]c5ccccc5c4=O)[C@@H]3C[C@H]21`, the Potency result was “inactive”.
With `C=CC/C=C\C/C=C\CCCCCCCc1cccc(O)c1C(=O)O`, the Potency result was “inactive”.
For `O=C(O[C@H]1[C@@H]2C=CO[C@@H](O[C@@H]3O[C@H](CO)[C@@H](O)[C@H](O)[C@H]3O)[C@@H]2[C@@]2(CO)O[C@@H]12)c1ccc(O)c(O)c1`, the Potency result was “inactive”.
The same measure, in the same setting: to `N#CC(c1ccnc(OCc2ccc(CN3CCOCC3)cc2)n1)c1nc2ccccc2s1` (stereo not given) belongs “inactive”; to `O=C(/C=C/c1ccccc1)OCC1=CC[C@@H]2C(C(=O)O)=CO[C@@H](O[C@@H]3O[C@H](CO)[C@@H](O)[C@H](O)[C@H]3O)[C@H]12`, “inactive”; to `O=C(O)C[C@H]1CCC(=O)[C@@H]1C/C=C\CCO`, “inactive”.
Regarding `CC(C)C1CCC(CO)=CC1/C=C(\CO)C(=O)OCC1(O)CCC(C(C)C)C2C=C(C(=O)O)COC(=O)C21` (stereo not given), the Potency result was “inactive”.
On to `Cc1cc(O)cc(O[C@@H]2O[C@H](CO)[C@@H](O)[C@H](O)[C@H]2O)c1`, for which the Potency result was “inactive”.
Turning to `CC(=O)N[C@H]1[C@H](O[C@H]2CC[C@@]3(C)C(CC[C@]4(C)C3CC=C3C5CC(C)(C)CC[C@]5(C(=O)O)[C@H](O[C@@H]5O[C@H](CO)[C@@H](O)[C@H](O)[C@H]5O)C[C@]34C)C2(C)C)O[C@H](CO[C@@H]2OC[C@H](O)[C@H](O)[C@H]2O[C@@H]2OC[C@@H](O)[C@H](O)[C@H]2O)[C@@H](O)[C@@H]1O` (stereo not given in full), the outcome is “inactive [at 9.27 µM]”.
For `CC(C)(OC1OC(CO)C(O)C(O)C1O)C1CCC(O)(CO)C2CC(=O)C(C)(O)C2C1` (stereo not given), the Potency entry was “inactive”.
